Bioassay records as filed in PubChem BioAssay.
MPTP inh: mitochondrial permeability transition pore inhibitors, primary screen, biochemical, isolated mouse mitochondria, absorbance; 360,000 tested, 1.4% active; AID 602449, 2012; Ca2+ swelling absorbance, 30 min; inhibition, % at 10 µM;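 active = inhibition of 50% or more, scaled per plate between neutral and stimulator controls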;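 note: 0% = DMSO wells given calcium and 100% = 1 mM EGTA wells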
pCIP destab: p/CIP-EGFP fusion destabilizers, primary screen, fluorescence, F442A cells; decrease of EGFP signal, % at 10 µM; 16 h; AID 1984, 2009; 290,000 tested, 0.01% active; Q05BA5;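 active = EGFP signal decrease of at least 30% at 10 µM or well 3 SD below plate mean, unless failing retest; inactive = the rest, including hits failing retest or dose response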
beta cell repl: inducers of MIN6 beta-cell proliferation, primary screen, ATP luminescence, uHTS. MIN6 cells proliferation, ATPlite luminescence, 48 h; cells starved in 0.2% serum; 100% = growth in 10% serum. proliferation, % at 10 µM. 330,000 tested, 0.29% active. AID 2380, 2010;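 active = compounds whose signal lies at least 3.5 SD above the mean of all wells on their plate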;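 note: 0% = DMSO-treated cells in low-serum medium and 100% = 10% serum control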
FAS-TE inh: FAS thioesterase domain inhibitors, primary screen, biochemical, fluorescence intensity, uHTS; Fatty acid synthase (Homo sapiens), P49327; recombinant FAS-TE, OMFH fluorogenic substrate, fluorescence endpoint; inhibition, % at 15 µM; 360,000 tested, 0.67% active;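 active = compounds whose normalised, plate-corrected inhibition of enzyme fluorescence in the single-dose primary screen is 50% or more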;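 note: 0% = DMSO with enzyme and 100% = substrate without enzyme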
NR3A LBD binder: binders of NR3A ligand-binding domain, primary screen, biophysical, differential scanning fluorimetry, uHTS | Glutamate receptor ionotropic, NMDA 3A (GRIN3A) ligand-binding domain | NR3A LBD differential scanning fluorimetry, Tm shift; 0% = protein alone, 100% = glycine-bound protein | Tm shift relative to glycine control, % at 25 µM | 340,000 tested, 2.5% active | AID 1259313, 2017;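 active = melting temperature shift of at least 10% of the positive control shift, at one fixed dose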
Rh123 counter: fluorescence retest of MPTP screen hits in isolated mitochondria, single concentration. shares compounds with MPTP inh. membrane potential, Rhodamine 123 fluorescence. 5,000 tested, 78% active. inhibition, % at 10 µM; in the data active = inhibition above about 22%;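 note: 0% = DMSO vehicle and 100% = positive control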
MPTP abs DR: mitochondrial permeability transition pore inhibitors, dose response, biochemical, absorbance, uHTS hits. 780 tested, 58% active. shares compounds with MPTP inh. IC50, µM. isolated mitochondria swelling; in the data active = IC50 below about 20 µM
MPTP cs DR: fluorescent counter-screen in isolated mitochondria, dose response, counter-screen for MPTP inhibitor project, biochemical, fluorescence, uHTS hits. shares compounds with MPTP inh. isolated mitochondria counterscreen, fluorescence read-out. IC50, µM. 780 tested, 49% active; in the data active = IC50 below about 80 µM
Starred values were filed as active, the others as inactive. Hits are enriched below; roughly 4.1% of the tested compounds scored in any of these assays.

CCSc1nnc(NC(=O)NC(C)(C(F)(F)F)C(F)(F)F)s1 was read as MPTP inh 92.2*, pCIP destab -8.3, beta cell repl 0.0, FAS-TE inh -3.9, NR3A LBD binder -8.7 and Rh123 counter 93.2*.
`C[N+](C)(C)c1ccc(/C=N/Nc2nc(Cl)c(C#N)c(Cl)c2Cl)cc1` gave MPTP inh 92.4*, pCIP destab -8.6, FAS-TE inh 17.7, NR3A LBD binder -0.5 and Rh123 counter 95.2*.
O=C(N/N=C\c1cc(Br)ccc1O)c1ccc(S(=O)(=O)N2CCCCC2)cc1 was read as MPTP inh 66.5*, pCIP destab 2.9, beta cell repl -4.4, FAS-TE inh 11.8, NR3A LBD binder 8.0 and Rh123 counter 53.4*.
For Cc1cc(C(=O)OC(C(=O)Nc2cccc(C(F)(F)F)c2)c2ccccc2)c(C)o1 (stereo not given) the results were MPTP inh 67.5*, pCIP destab 5.3, beta cell repl 0.0, FAS-TE inh 29.5, NR3A LBD binder 13.1* and Rh123 counter 73.1*.
Screening COc1ccc(-c2ccc3c(c2)S(=O)(=O)c2cccc(C(=O)N4CCN(c5ccccn5)CC4)c2C3=O)cc1OC returned MPTP inh -0.1 and FAS-TE inh 7.0.
Screening Cc1ccc(N/N=C(\C#N)C(N)=S)c(C)c1 returned MPTP inh 89.9*, pCIP destab 8.0, FAS-TE inh 0.1, NR3A LBD binder -1.7 and Rh123 counter 83.1*.
`Cc1cccc(-c2ccc(O)cc2CN2CCN(c3ncc(Cc4ccccc4)cn3)CC2)c1` gave MPTP inh 2.8.
Screening CC(=O)Nc1ccc(S(=O)(=O)N2CCN(c3cc4c(cc3[N+](=O)[O-])n(C)c(=O)n4C)CC2)cc1 returned MPTP inh 3.8, pCIP destab -15.3, beta cell repl -2.5, FAS-TE inh 28.0 and NR3A LBD binder -0.5.
Screening Cc1ccsc1CNC(=O)C1(C)CCN1C(C)C (stereo not given) returned MPTP inh -0.4 and FAS-TE inh -6.1.
`Cc1c(C(=O)N2CCN(c3ccc([N+](=O)[O-])cc3)CC2)oc2ccccc12` gave MPTP inh 0.2, beta cell repl 1.1, FAS-TE inh 31.1 and NR3A LBD binder 2.4.
`CC(C)c1ccc(COc2ccc(C(=O)N3CCOCC3)cc2)cc1` gave MPTP inh 67.4*, pCIP destab -15.3, beta cell repl -3.7, FAS-TE inh -48.1, NR3A LBD binder -1.2 and Rh123 counter 49.0*.
For CCCC(=O)N1CCC1(C)C(=O)NS(=O)(=O)c1cc2c(cc1C)CCCS2(=O)=O (stereo not given) the results were MPTP inh -1.8 and FAS-TE inh -7.1.
COc1cccc(-c2cc(CNC(=O)[C@H]3O[C@@H](n4ccc(N)nc4=O)[C@H](O)[C@@H]3O)no2)c1 was read as MPTP inh 0.9 and FAS-TE inh -8.9.
Screening Cc1cccc(N2C(N)=NC(N)=NC23CCCCC3)c1 returned MPTP inh -3.8, pCIP destab -19.5, FAS-TE inh -4.6 and NR3A LBD binder 2.4.
For CCN(CC)CC(=O)Nc1ccc2c(c1)Nc1ccccc1CC2 the results were MPTP inh 84.0*, pCIP destab 1.7, beta cell repl -1.8, FAS-TE inh 5.7, NR3A LBD binder 2.4, Rh123 counter -3.7, MPTP abs DR 10.5* and MPTP cs DR 66.3*.
CCC(C)c1ccccc1N=Cc1ccc2c(c1)OCO2 (stereo not given) was read as MPTP inh 71.2*, pCIP destab 6.1, beta cell repl 0.0, FAS-TE inh 15.9, NR3A LBD binder 0.5, Rh123 counter 2.0, MPTP abs DR >100 and MPTP cs DR >80.
For Cc1nonc1NC(=O)CSc1nc(C23CC4CC(CC(C4)C2)C3)nc2ccccc12 the results were MPTP inh 79.2*, pCIP destab -15.8, beta cell repl -6.2, FAS-TE inh 31.0, NR3A LBD binder 17.5* and Rh123 counter 72.3*.
For COc1cccc(/C(=N/O)C2CC2c2ccc(Cl)cc2)c1 (stereo not given) the results were MPTP inh 0.5, pCIP destab 3.5, beta cell repl 4.8, FAS-TE inh -3.3 and NR3A LBD binder -7.3.
Screening Fc1ccc2[nH]c3c(Cl)ncnc3c2c1 returned MPTP inh -0.9, pCIP destab -3.0, beta cell repl -0.9, FAS-TE inh -2.2 and NR3A LBD binder 0.8.
For C#CCN(C[C@H]1[C@H](OC(=O)NC2CC2)[C@H](OC(=O)NC2CC2)C[C@H]2C(=O)N(c3ccccc3)C(=O)[C@@H]12)S(=O)(=O)c1ccc(C)cc1 the results were MPTP inh -0.4 and FAS-TE inh -3.8.
For O=C(NNS(=O)(=O)c1ccc([N+](=O)[O-])cc1)c1ccccc1 the results were MPTP inh -2.6, FAS-TE inh 12.6 and NR3A LBD binder 5.7.
COc1ccc(NS(=O)(=O)c2ccc(N/N=C(\C)c3ccncc3)c([N+](=O)[O-])c2)cc1 was read as MPTP inh 67.5*, pCIP destab -10.9, beta cell repl 0.0, FAS-TE inh 47.1, NR3A LBD binder 21.3* and Rh123 counter 20.0*.
CCOc1ccc(N/C=C/C(=O)c2ccc(OC)cc2)cc1 was read as MPTP inh -0.4, pCIP destab -1.5, beta cell repl -0.8, FAS-TE inh -2.8 and NR3A LBD binder 1.6.
`C/C(=N\NC(=O)CCc1ccccc1)C1C(=O)c2ccccc2C1=O` gave MPTP inh 13.6, pCIP destab -6.5, beta cell repl -3.4, FAS-TE inh 7.6 and NR3A LBD binder -3.4.
For COc1ccc(NS(=O)(=O)c2ccc(N3CCOCC3)c(NC(=O)C(C)C)c2)cc1 the results were MPTP inh 75.8*, pCIP destab -16.7, beta cell repl -1.9, FAS-TE inh 0.6, NR3A LBD binder -0.3 and Rh123 counter 54.6*.
Screening COc1cccc(-c2cnc3c(NC=O)cc(-c4ccncc4)cn23)c1 returned MPTP inh 0.6 and FAS-TE inh 22.0.
Screening CCCCCCCCCCCCCCCC[n+]1cccc(C(=O)N(CC)CC)c1 returned MPTP inh 0.2, pCIP destab -7.8, beta cell repl -5.6, FAS-TE inh -57.9 and NR3A LBD binder -14.4.
